Measured values reported in PubChem BioAssay (NCI).
Compounds without any hit were thinned out: in the full panel of roughly 83,000, 20% have a hit.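 Activity criterion: percent growth below 10, measured after cells in 96-well plates were exposed to a single compound concentration for 48 hours.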 Unmarked numbers belong to inactive results. Activity calls are given as the source filed them.

These molecules were tested on CCRF-CEM leukemia (assay: NCI-60 one-dose screen, 48 h (100 = growth as untreated, 0 = no growth, -100 = all killed)). Conditions: 10 µM unless noted.
Experimental: Growth inhibition of the CCRF-CEM human tumor cell line is measured as a screen for anti-cancer activity. Cells are grown in 96 well plates and exposed to the test compound for 48 hours. Compounds are tested at a single concentration, which is 10^-5 M for most compounds. The reported endpoint is percent growth (GI% or GIPRCNT), where numbers from 0 - 100% represent growth inhibition, and numbers from -100% - 0 represent cell death. For example, a value of 40 represents 60% growth inhibition. A value of 0 means no net growth occurred over the course of the experiment. A value of -40 indicates 40% of cells at the beginning of the experiment died by the end of the experiment. A value of -100 means all cells are dead at the end of the experiment.
NCI-60 Human Tumor Cell Lines Screen was performed using the standard one-dose NCI protocol, which is described in more detail at https://dtp.cancer.gov/discovery_development/nci-60/default.htm.
Compounds with GIPRCNT values below 10 were considered active. Activity score was based on GIPRCNT using the following formula: […]
Score is 0 for GIPRCNT values of 100 or above, 50 for GIPRCNT values of 0, and 100 for GIPRCNT values of -100.

Compound	growth
Nc1cc(-c2c[nH]c3ccc(Br)cc23)nc2cc(-c3c[nH]c4ccc(Br)cc34)nn12	7.39% (active)
O=C(/C=C/c1ccc(F)cc1)c1ccc(O)cc1	77.6%
C#C[C@]1(O)CC[C@H]2[C@@H]3CC=C4c5sc(-c6cccc(O)c6)nc5CC[C@]4(C)[C@H]3CC[C@@]21C	-31.8% (active)
CCOC(=O)c1c(Nc2ccccc2)nn2c(-c3ccc(Cl)cc3)ccnc12	16.2%
NC(N)=Nc1ccc(Oc2cccc(NC(N)=Nc3ccc(I)cc3F)c2)cc1	77.3%
O=C(CCn1c[n+](CC(=O)c2ccc(F)cc2)c2ccccc21)Nc1cccc2cccnc12	68.3%
Cc1ccc(C2=Nn3c(nnc3-c3ccccc3)SC2)cc1	23.6%
COc1ccc(-n2c(/C=C3\C(=O)Nc4ccccc43)ccc2CO)cc1	97.8%
COC(=O)c1[nH]nc2c1C1(C(=O)c3cccc4cccc1c34)C(C#N)=C(N)O2 (stereo not given)	106%
COc1ccc([C@H]2[C@H](O)C(=O)N2c2cc(OC)c(OC)c(OC)c2)cc1F	17.9%
NC/C(=C/F)COc1ccc2nc(NCc3cccnc3)oc2c1	99.9%
Oc1cccc2ccc(-c3nnc(SCc4ccc(O)c5ncccc45)o3)nc12	19.6%
Cc1ccc(-n2cc(/C=C/C(=O)c3ccc(O)cc3)c(-c3ccc(S(C)(=O)=O)cc3)n2)cc1	48.8%
Cc1ccc2c(c1)C(=O)/C(=C/c1cccc(F)c1)S2	104%
COc1ccc(Cn2cc3c(c2-c2cc(OC)c(OC)c(OC)c2)CCc2c(CN4CCOCC4)noc2-3)cc1	16.3%
O=C(CCn1c[n+](CC(=O)c2ccc(-c3ccccc3)cc2)c2ccccc21)Nc1cccc2cccnc12	36.1%
CCCCCc1ccc(S(=O)(=O)Nc2cccc(-c3csc(NC(=O)CN4CCN(CCO)CC4)n3)c2)cc1	53.8%
NC(N)=Nc1ccc(Oc2cccc(Nc3ccc(Cl)cc3)c2)cn1	-6.22% (active)
NS(=O)(=O)c1ccc(Nc2nc(N/N=C/CCc3ccccc3)nc(Nc3ccccc3)n2)cc1	93.6%
Cc1ccc(N2C(=O)/C(=C/C=C/c3ccco3)SC2=S)cc1	61.2%

Compound	growth
COc1ccc(NC2=C(Cl)C(=O)c3nc(C)ccc3C2=O)cc1OC	15.3%
Nc1ncc(-c2ccc3ncnc(N4CCc5cc(F)c(F)cc54)c3c2)cn1	24.2%
Cc1ccc2c(c1)Oc1nc(N)c(C#N)c(N)c1C2Sc1ccc(F)cc1 (stereo not given)	-21.1% (active)
Cc1ccc(-n2cc(/C=N/NC(=O)c3nc(N)n[nH]3)c(-c3ccc(S(C)(=O)=O)cc3)n2)cc1	84%
CN1CCN(Cc2ccc(NC(=O)c3cncc(C#Cc4cnn5cccnc45)c3)cc2C(F)(F)F)CC1	2.51% (active)
CCCCCc1ccc(S(=O)(=O)Nc2cc(-c3csc(NC(=O)CN4CCN(C)CC4)n3)ccc2OC)cc1	2.18% (active)
CNC(=O)c1cc(Oc2ccc3nc(NC(=O)c4cc(N5CCOCC5)cc(C(F)(F)F)c4)sc3c2)ccn1	67.3%
NC(=O)c1c(NC(=O)c2ccccc2C(F)(F)F)sc2c1CCC(=O)C2	16.3%
CC[C@H](CO)Nc1ccc2ncc(C#Cc3cncc(C(=O)Nc4ccc(CN5CCN(C)CC5)c(C(F)(F)F)c4)c3)n2n1	1.55% (active)
N#Cc1ccccc1Cn1c2nc(=N)c3ccccc3c-2nc2ccccc21	70.6%
CCCCNNC(=O)c1ccc(-c2cccc(F)c2F)cc1	27.4%
O=S(=O)(Nc1cccc2ccccc12)c1ccc(-c2cnc(C3CC3)o2)cc1	17.6%
Nc1ccccc1NC(=O)c1ccc(NC(=O)C/C=C/c2cccnc2)cn1	15.8%
O=C1CCCC2=C1C(c1c[nH]c3ccc(Br)cc13)Cc1cc(Br)ccc1N2 (stereo not given)	6.67% (active)
Nc1nc(-c2cccc([N+](=O)[O-])c2)c(N=Nc2ccc(Br)cc2)s1	31.9%
O=C(CNc1nc(-c2cccc([N+](=O)[O-])c2)cs1)Nc1cccc([N+](=O)[O-])c1	-0.65% (active)
Cc1cc(C)c2sc(=O)n(Cc3nnc(SCCC(=O)O)o3)c2n1	56.6%
CCNC(=O)N1CCc2cc(OC)c(OCCc3ccc(OC)nc3)cc2C1c1ccc(C)cc1C (stereo not given)	27%
NS(=O)(=O)c1ccc(Nc2nc(N/N=C/c3c[nH]c4ccccc34)nc(Nc3ccccc3)n2)cc1	12.9%
C#CCNC1CCC(c2csc(C#C)n2)=C1C (stereo not given)	-9.98% (active)
